# Screening results from PubChem.
# Sampled rows, rich in hits. Any-hit rate of the full collection: about 27%.
# CYP2C19 inh: blockers of cytochrome P450 2C19 activity – biochemical, luminescence, ADME assay, primary screen | P33261 | inhibition, % at 5 µM | 21% of 96,000 active | CYP2C19 Supersomes, luciferin-H EGE luminescence, 30 min;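 active = CYP2C19 inhibition above a set limit at 5 µM in the primary screen, cut at about 50% in these data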;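 note: plate controls were negative control wells for no effect and 2.5 mM tranylcypromine positive control for full effect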
# sEH inh: soluble epoxide hydrolase inhibitors, primary screen, biochemical, human sEH. recombinant human sEH enzymatic activity assay. AID 707, 2007. Bifunctional epoxide hydrolase 2 (Homo sapiens), P34913. inhibition, % at 2 µM. 0.34% of 91,000 active; in the data active = inhibition above about 80%
# sEH act: soluble epoxide hydrolase activators, primary screen, biochemical, human sEH; purified human sEH enzymatic activity, activator screen; activation, % at 2 µM; 0.04% of 91,000 active; in the data active = activation above about 37%
# CYP2C9 inh: blockers of cytochrome P450 2C9 activity – biochemical, luminescence, ADME assay, primary screen; P11712; 20% of 96,000 active; inhibition, % at 5 µM; AID 777, 2007; CYP2C9 Supersomes, luciferin-H conversion;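 active = blocking of liver enzyme CYP2C9 beyond about 50% at 5 µM, limit read from the data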
# Target sequence (P11712 whole entry, looked up): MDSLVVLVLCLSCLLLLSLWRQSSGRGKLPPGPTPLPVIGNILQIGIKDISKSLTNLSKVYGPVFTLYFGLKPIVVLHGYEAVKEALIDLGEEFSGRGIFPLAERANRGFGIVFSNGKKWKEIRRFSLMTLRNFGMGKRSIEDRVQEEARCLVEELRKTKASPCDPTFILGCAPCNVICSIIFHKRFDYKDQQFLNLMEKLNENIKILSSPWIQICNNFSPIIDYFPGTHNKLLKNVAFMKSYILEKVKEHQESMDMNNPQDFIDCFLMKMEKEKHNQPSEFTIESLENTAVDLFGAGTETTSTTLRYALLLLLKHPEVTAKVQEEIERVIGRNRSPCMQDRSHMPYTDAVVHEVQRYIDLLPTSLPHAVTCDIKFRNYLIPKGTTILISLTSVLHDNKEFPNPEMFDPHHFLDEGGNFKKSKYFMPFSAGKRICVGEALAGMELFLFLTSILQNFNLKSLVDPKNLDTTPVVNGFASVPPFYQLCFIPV
# CYP2C19 activ: human CYP2C19 activators, primary screen, biochemical, luminescence. activation factor at 5 µM. Cytochrome P450 2C19 (Homo sapiens), P33261. recombinant CYP2C19, luciferin-H EGE luminescence; hits give high values; 0 = fully inhibited enzyme, 1 = untreated enzyme. 96,000 tested, under 10 active. AID 1025, 2008;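 active = activation factor of at least 2 at 5 µM in the primary screen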;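 note: 0 = wells with 2.5 mM tranylcypromine and 1 = vehicle-only wells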
# CYP2C9 act: human CYP2C9 activators, primary screen, biochemical, luminescence; recombinant CYP2C9, luciferin-H conversion; hits give high values; factor 1 = untreated enzyme, 0 = blocked; 1.4% of 96,000 active; AID 1024, 2008; activation factor at 5 µM; Cytochrome P450 2C9 (Homo sapiens), P11712;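 active = activation factor of 2 or more for CYP2C9 at a 5 µM dose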;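 note: 0 = sulfaphenazole-blocked wells and 1 = vehicle-only wells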
# * marks the source's active call; other numbers are inactive results; · = no result shown.
SMILES,CYP2C19 inh,sEH inh,sEH act,CYP2C9 inh,CYP2C19 activ,CYP2C9 act
Cc1nn(Cc2n[nH]c(=S)n2Cc2ccccc2)c(C)c1Cl,53*,-6,9,21,0.5,0.8
CCCCn1c(-c2ccsc2)nc2c1c(=O)[nH]c(=O)n2CCC,17,-5,2,23,0.8,0.8
Clc1ccccc1-c1nnc2sc(-c3cccs3)nn12,42,·,·,61*,0.6,0.4
CCN1C(=O)C(O)(CC(=O)c2ccc3c(c2)OCCO3)c2ccccc21 (centres undefined),67*,·,·,17,0.3,0.8
Cc1ccc(Cl)cc1N1CCN(CC(=O)Nc2ccc3[nH]c(=O)[nH]c3c2)CC1,13,17,-15,-21,0.9,1.2
COC(=O)Cc1[nH]nc2c1C(C1C=CCCC1)C(C#N)=C(N)O2 (centres undefined),70*,8,-7,60*,0.3,0.4
CCOc1ccccc1C(=O)n1nc2nc(C)cc(C)c2c1N,9,4,-4,14,0.9,0.9
COc1cc(OC)c(NC(=O)CCc2nc(-c3cccs3)no2)cc1Cl,92*,0,0,62*,0.1,0.4
CCc1nnc(NC(=O)c2ccc(S(=O)(=O)N3CCCc4ccccc43)cc2)o1,1,2,-2,62*,1,0.4
O=S1(=O)N=C(N2CCc3ccccc3C2)c2ccccc21,40,-3,6,-20,0.6,1.2
COCCCNC(=O)c1cccc(OC)c1OC,56*,5,-6,-8,0.4,1.1
O=C(CSc1nnc(-c2cccs2)o1)N1CCCc2ccccc21,77*,-3,2,32,0.2,0.7
CS(=O)(=O)N(Cc1ccc(Cl)cc1)c1ccc(C(=O)Nc2cccnc2)cc1,95*,9,-9,84*,0,0.2
Nc1nc2n(n1)C(c1cccc(Cl)c1)CC(c1ccc(F)cc1)N2 (centres undefined),89*,-2,-1,14,0.1,0.9
CCOc1ccc(-n2c(SCc3nc(-c4cccs4)no3)nnc2-c2ccncc2)cc1,92*,3,2,94*,0.1,0.1
CCOc1cc(S(=O)(=O)N2CCCCCC2)ccc1F,87*,-18,15,-31,0.1,1.3
O=C(CCCn1c(=S)[nH]c2cc3c(cc2c1=O)OCO3)N1CCN(c2ccc(F)cc2)CC1,1,·,·,72*,1,0.3
CCCc1c(C(=O)OCC)[nH]c2c1C(=O)CCC2,-2,-2,2,15,1,0.8
Cc1cccc(-c2nnc3n2N=C(c2ccccc2)CS3)c1,29,0,0,50,0.7,0.5
N#C/C(C(N)=O)=C1/CCc2ccccc2N1,-14,2,-6,-11,1.1,1.1
Brc1ccc2c(c1)C(c1ccc(N3CCOCC3)cc1)=NNC(c1cccs1)=N2,41,-11,10,50,0.6,0.5
CC1CCN(S(=O)(=O)c2ccc3c(c2)oc(=O)n3CC(=O)N2c3ccccc3CC2C)CC1 (centres undefined),46,13,-13,42,0.5,0.6
CCNc1ccc2c(Cl)cc(=O)oc2c1,-5,-16,14,0,1,1
COc1ccccc1N(C(=O)CNC(=O)c1ccco1)C(C(=O)NC1CCCC1)c1ccncc1 (centres undefined),·,1,-2,·,·,·
CCCCn1c(N)c(N(CCC(C)C)C(=O)CSc2nnc(C)s2)c(=O)[nH]c1=O,16,-5,4,4,0.8,1
Cc1nonc1NC(=O)CSc1nnc(-c2ccoc2C)n1CC(C)C,76*,11,-11,14,0.2,0.9
CSc1ccc(/C=N/n2c(C)cc(C)cc2=O)cc1,1,-5,5,-16,1,1.2
CCC(=O)Oc1ccc(C(=O)Nc2ccc3c(c2)C(=O)N(C2CCCCC2)C3=O)cc1,24,9,-9,58*,0.8,0.4
